This is one part of the list. Unmarked numbers belong to inactive results. Calls of active or inactive are those of the source.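 Rule for the calls: active = average inhibition over replicates above about 50%, so the earlier screening hit is confirmed (limit read from the data); inactive = the rest, counted as false positives.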
Target: Ubiquitin carboxyl-terminal hydrolase isozyme L5 (Homo sapiens) (UniProt Q9Y5K5)
Assay: retest of human UCH37 deubiquitinase inhibitors, confirmation, biochemical, Ub-AMC cleavage rate, fluorescence (AID 624100);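 note: based on cleavage rate fitted by regression over a 30 min kinetic read; 0% = proteasome plus Ub-AMC and 100% = Ub-AMC without proteasome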
Details: Proteasome-bound UCH37, Ub-AMC cleavage fluorescence; at 20 µM; hits give high values

Chain of Ubiquitin carboxyl-terminal hydrolase isozyme L5 (Homo sapiens) (Q9Y5K5 whole entry, looked up): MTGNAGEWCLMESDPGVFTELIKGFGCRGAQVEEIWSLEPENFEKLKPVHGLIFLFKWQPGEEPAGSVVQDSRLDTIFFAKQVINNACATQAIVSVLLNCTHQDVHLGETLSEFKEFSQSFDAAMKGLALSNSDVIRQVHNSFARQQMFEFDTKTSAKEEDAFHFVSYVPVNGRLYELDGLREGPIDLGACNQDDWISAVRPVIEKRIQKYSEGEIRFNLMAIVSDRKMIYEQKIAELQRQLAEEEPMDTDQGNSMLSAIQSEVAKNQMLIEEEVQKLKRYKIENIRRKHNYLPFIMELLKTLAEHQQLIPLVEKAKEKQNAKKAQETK

## CCCCCCCCCCCCn1ccc(=N)cc1
  inhibition: 40.2%

## COc1ccc(N2C(=O)/C(=C/c3ccco3)C(=O)NC2=S)cc1
  inhibition: 68.9% (active)

Reference: PubChem BioAssay AID624100 (ICCB-Longwood Screening Facility, Harvard Medical School, 2012)
